# High-throughput results deposited in PubChem by several laboratories.
# Shown are actives, neighbours in structure and some others; about 2.2% of the full set was active somewhere.
# CRFR2-BP ag: agonists of human CRF-binding protein/CRF-R2 receptor complex. HEK293 CRF-R2/CRF-BP, calcium dye fluorescence (FLIPR); percent of saturating CRF peptide response. activation, % at 13.2 µM. actives 0.46% (n = 350,000). AID 588473;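 active = activation of at least 50%, plus an integration ratio under a set limit after plate pattern correction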;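 also: plate controls were neutral control wells without compound for no effect and CRF at EC100 for full effect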
# Cardiac RTF inh: cardiac RTF calcium desensitization; P19429+P45379; IANBD-labeled cardiac RTF, Ca2+ fluorescence; inhibition, % at 7.15 µM; actives 0.12% (n = 340,000);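 active = inhibition above the mean inhibition of all tested compounds plus 3 SD, cut at about 17% in these data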;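 also: assay run at fixed EC70 calcium of 1.6 mM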
# Myeloid diff MLP: promotes myeloid progenitor differentiation. ER-HoxA9 myeloid progenitors, lysozyme-GFP differentiation, flow cytometry. calls only at 10 µM. actives 1% (n = 360,000). AID 624256;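 active = normalized GFP-positive differentiation at or above the plate's own cutoff, the solvent-only control mean plus 3 SD; inconclusive = no clear call, values can overlap the other calls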;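 also: cells exposed to compound for four days before flow analysis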
# CRFBP-R2 block: CRF-BP/CRF-R2 complex antagonism. actives 0.59% (n = 350,000). HEK293 CRF-R2/CRF-BP, CRF-induced calcium fluorescence. inhibition, % at 11.8 µM;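 active = inhibition of the ligand-induced calcium signal above about 50% at the single tested concentration, limit read from the data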
# RTF Ca sens act: cardiac RTF calcium sensitization; actives 0.24% (n = 340,000); AID 493008; IANBD-labeled TnC RTF fluorescence at EC20 calcium; 0% EC20 calcium, 100% full calcium; activation, % at 7.2 µM;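 active = activation above the mean over all tested compounds plus 3 SD, cut at about 30% in these data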;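 also: rise in fluorescence read as greater calcium sensitivity of cardiac thin filaments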
# Numbers without * were called inactive; i = inactive; ? = inconclusive; nt = not tested or not shown; + = active, no number.
SMILES,CRFR2-BP ag,Cardiac RTF inh,Myeloid diff MLP,CRFBP-R2 block,RTF Ca sens act
CC(C)(C)NC(=O)CSc1nc(-c2ccc(F)cc2)cs1,-0.5,1.5,i,3.9,3.1
CCCCCCSc1cc(-c2nc3ccc(Cl)cn3c2NC2CCCCC2)ccc1OC,-0.9,-7.2,?,0.3,-1.0
CCN(Cc1nc2cc(Cl)ccc2c(=O)[nH]1)C(=O)c1cc(C2CC2)nn1-c1ccccc1,0.3,2.7,i,5.9,-6.3
Cc1sc2nc(CN3CCCCC3)nc(Cl)c2c1C,-2.3,-5.0,+,4.7,-8.3
CC(C)Cn1c(N)c(C(=O)COC(=O)C2Cc3ccccc3CN2S(C)(=O)=O)c(=O)n(C)c1=O (stereo not drawn),-1.1,1.7,i,4.3,-4.1
Cc1nn(-c2cccc(Cl)c2)c2nc(C(F)(F)F)[nH]c(=O)c12,26.4,4.9,i,85.8*,2.2
CN1/C(=C\C(=O)CSc2cccc[n+]2[O-])C(C)(C)c2ccccc21,2.0,-1.0,i,-31.6,0.6
O=S(=O)(c1ccccc1)c1cnn(-c2ccccc2)c1-c1ccc(F)cc1,-0.5,3.7,i,51.3*,-3.8
CCOC(=O)C1CCCN(S(=O)(=O)c2ccccc2)C1 (stereo not drawn),-0.9,-14.9,i,77.9*,0.7
CCOC(=O)c1c(C)nc2sc(C(=O)Nc3ccccc3)c(N)c2c1-c1ccc(OC)cc1,2.4,-1.9,+,3.3,-4.4
CCOC(=O)c1nn(-c2ccc(F)cc2)c(=O)cc1OCC(=O)Nc1ccc(F)c(F)c1,0.4,-8.4,i,4.5,-2.7
COC(C(=O)Nc1cccc(F)c1)c1ccccc1 (stereo not drawn),-1.2,0.0,+,6.9,-1.3
O=C(CC1C(=O)NCCN1C(=O)Nc1ccccc1)Nc1ccc2c(c1)OCO2 (stereo not drawn),9.4,-11.8,i,73.6*,2.1
N#CC1(NC(=O)COC(=O)c2cc(O)c3ccccc3c2O)CCCCC1,0.3,-5.8,+,-1.9,-13.4
CC1CCCN(C(=O)c2cc3c(-c4ccc(Cl)cc4)nn(C)c3s2)C1 (stereo not drawn),3.4,0.0,+,3.1,3.8
CCCCN(C)c1c(C)nc2ccc(C(=O)NCc3ccc4c(c3)OCO4)cn12,nt,nt,i,nt,nt
O=C(COC(=O)c1ccccc1C(=O)c1ccc(Cl)c([N+](=O)[O-])c1)NC1CC1,-5.9,-1.4,?,52.0*,8.4
N#C/C(=C/c1ccc(-c2ccc(S(N)(=O)=O)cc2)o1)c1nc2ccccc2s1,203.3*,-466.4,+,-233.9,346.6*
CC1(c2ccc(Cl)cc2)NC(=O)N(CC(=O)N2CCN(C(=O)c3cccs3)CC2)C1=O (stereo not drawn),-0.7,nt,i,-6.5,nt
CCN(CC)C1Oc2cc3c(cc2C(c2cccc(OC)c2O)C1C)OCO3 (stereo not drawn),-0.3,-5.3,i,120.4*,-3.4
N#C/C(=C\c1ccccn1)c1nc2ccccc2s1,81.7*,-59.0,+,-221.9,59.7*
Cc1ccc(Cc2c(-c3ccco3)nc3c(C)cc(Br)cn23)cc1,nt,nt,+,nt,nt
CCOc1cccc(NC(=O)C2CCCN(S(=O)(=O)c3ccc(-n4cnnn4)cc3)C2)c1 (stereo not drawn),-1.6,1.7,i,25.8,0.4
CC(C)(C)c1cc(C(=O)NNC(=O)Nc2cccc(Cl)c2)n(Cc2ccccc2)n1,0.6,2.4,i,51.0*,-1.7
O=C(COc1ccc(S(=O)(=O)NC2CCCCC2)cc1Cl)NCc1cccnc1,-3.8,0.8,i,80.1*,-4.0
SMILES,CRFR2-BP ag,Cardiac RTF inh,Myeloid diff MLP,CRFBP-R2 block,RTF Ca sens act
CC12CCCCN1CCCc1c2[nH]c2ccccc12 (stereo not drawn),50.5*,-32.1,i,-3.6,1.0
O=C(COc1ccc(S(=O)(=O)NC2CCCCC2)cc1)NCc1cccnc1,0.0,-6.3,i,0.5,1.8
CCc1ccc2nc(N3CCN(C(=O)C(C)(C)C)CC3)sc2c1,-0.5,-4.8,+,2.5,2.1
CC(C)C[C@@H](CNCC(=O)[C@H](CC(C)C)NC(=O)c1[nH]cnc1C(=O)N[C@@H](C)CN)NC(=O)c1nc[nH]c1C(=O)N[C@@H](CC(=O)O)C(=O)O,0.7,-5.7,i,18.2,-1.6
Cc1cccc(N2CCN(CC(=O)Nc3ccc(S(=O)(=O)N4CCOCC4)cc3)CC2)c1C,0.4,3.0,+,2.5,6.7
CC1CCCCc2nc3c(c(=O)n21)CCCC3 (stereo not drawn),nt,nt,i,nt,nt
Cc1ccc(S(=O)(=O)/N=C2/NC(=O)/C(=C/c3ccc(Br)o3)S2)cc1,-1.7,11.5,i,55.4*,6.4
COc1ccc(S(=O)(=O)N2CCCC(C(=O)NCc3ccncc3)C2)cc1 (stereo not drawn),-3.2,-8.5,i,55.8*,-5.5
CCCCCC/C=N/Nc1nnc(Cc2ccc(OC)c(OC)c2)c(=O)[nH]1,-1.3,-0.8,+,9.2,-9.2
CCOc1ccc2nc(SCC(=O)N3c4ccccc4Sc4ccccc43)c(C#N)cc2c1,2.6,-8.0,+,29.9,4.3
CC(=O)N1Cc2ccccc2CC1C(=O)N1CCN(c2ccccc2)CC1 (stereo not drawn),-0.6,2.1,i,4.9,-8.2
Cc1cc(C)nc(NS(=O)(=O)c2ccc(N/C=C/C(=O)c3ccc(Cl)c(Cl)c3)cc2)n1,-1.8,-13.4,i,-37.9,9.5
CCCCCc1nnc(NC(=O)CN2C(=O)C3CCCCC3C2=O)s1 (stereo not drawn),-1.4,-0.6,?,-7.4,0.6
CCOc1ccc2c(c1)/C(=C(\C(Cl)=C(Cl)Cl)[N+](=O)[O-])N2,0.9,-4.8,+,1.7,-1.2
COc1ccc([C@H]2CC(=O)C=C(c3cc(C)ccc3OC)C2)cc1,-0.1,8.9,?,5.9,2.1
Cc1ccc(S(=O)(=O)CCC(=O)Nc2nc(-c3cccnc3)cs2)cc1,1.9,-5.7,?,3.0,4.9
Cc1sc2ncnc(SCC(=O)NC(=O)NCc3ccco3)c2c1C,0.8,-2.4,+,-4.4,-0.2
Cc1[nH]c2c(Cl)cccc2c(=O)c1CN1CCCC1,0.6,-2.4,i,1.9,-2.6
CCOC(=O)CN1C(=O)S/C(=C/c2ccco2)C1=O,-1.0,-7.1,i,2.1,5.4
CCCCc1cc(O)c(CCCC)c(O)c1,100.3*,0.0,i,-51.0,-3.9
Cc1cc(C)c(C)c(S(=O)(=O)N2CCC(C(=O)N3CCN(c4ccc(F)cc4)CC3)CC2)c1C,-0.5,0.9,i,-0.7,-0.9
CCOC(=O)/C(=C/c1ccc(N2CCC(c3ccccc3)=N2)cc1)C(C)=O,253.8*,-25.8,i,-306.8,10.9
CCOc1ccc(NS(=O)(=O)c2ccc(C(=O)NCC(c3ccco3)N3CCCC3)cc2)cc1 (stereo not drawn),63.0*,-4.0,i,-42.2,-4.3
COc1ccc(OC)c(N2C(N)=NC(N)=NC23CCCC3)c1,-1.8,-9.9,i,-6.5,-3.0
CCOc1ccc(S(=O)(=O)Nc2ccc(C(=O)N3CC(C)OC(C)C3)cc2)cc1 (stereo not drawn),36.0,3.8,i,-18.7,-7.4
CCCCC[C@H](C)N1C[C@H](COCc2ccccc2)Oc2cc(N3CCC[C@H]3COC)ccc2S1(=O)=O,nt,nt,i,nt,nt
COc1cc(C(=O)Nc2ccc(C)cc2)c(-n2cnnn2)cc1OC,-1.0,-8.3,i,5.5,1.7
CC(C)Oc1ccc(CNC(=O)Oc2ccccc2)cc1,-0.9,4.0,i,11.3,-8.4
CCOC(=O)Nc1ccc(NCc2ccc(F)cc2)nc1N,36.5,-67.3,i,-39.7,71.7*
